This is one part of a sample in which hits are shown more often than they occur.
Sm TGR inh: S. mansoni TGR enzyme inhibition. Q962Y6. purified TGR, DTNB reduction, TNB absorbance 405 nm. Potency, µM (series often up to 114 µM), without a hit: at the top dose activity change, negative = inhibition, actives largely listed as inhibitors. 360,000 compounds, 3% hits. AID 485364; further: potency means the concentration at half of the fitted maximal effect; on the % scale 0 is the no-effect control and ±100 the full control effect; nearly all actives have a fitted effect of over 60% in size
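First, TGR (20 nM dispensed) and NADPH were mixed with compound. Second, a 15 min room-temperature incubation followed. Third, further NADPH and then DTNB were added to start the reaction. Finally, TNB absorbance was monitored kinetically.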
Giardia FBPA inh: blocks Giardia fructose-bisphosphate aldolase activity; 290,000 compounds, 0.71% hits; purified Giardia FBPA; A8B2U2; AID 2451; Potency, µM (series often up to 59.6 µM), without a hit: at the highest dose activity, negative = inhibition, actives largely listed as inhibitors; further: potency means the concentration at half of the fitted maximal effect; on the % scale 0 is the no-effect control and ±100 the full control effect; nearly all actives have a fitted effect of over 55% in size
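Giardia FBPA (40 nM reagent) was preincubated 10 min at RT with compound (up to 57.5 uM final), then substrate plus GAPDH/TPI/NAD/arsenate coupling system with diaphorase/resazurin was added; resorufin fluorescence (525/598 nm) was read after 20 min.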
LmPK inhibitor: LmPK (Leishmania mexicana) enzyme inhibition; AID 1721; 290,000 compounds, 0.37% hits; purified LmPK, Kinase-Glo ATP luminescence, 1 h; Potency, µM (highest dose often 57.5 µM), for inactives: at the highest dose activity change, negative = inhibition, hits mostly inhibitors; further: potency means the concentration at half of the fitted maximal effect; on the % scale 0 is the no-effect control and ±100 the full control effect
Target sequence (Q27686 whole entry, looked up): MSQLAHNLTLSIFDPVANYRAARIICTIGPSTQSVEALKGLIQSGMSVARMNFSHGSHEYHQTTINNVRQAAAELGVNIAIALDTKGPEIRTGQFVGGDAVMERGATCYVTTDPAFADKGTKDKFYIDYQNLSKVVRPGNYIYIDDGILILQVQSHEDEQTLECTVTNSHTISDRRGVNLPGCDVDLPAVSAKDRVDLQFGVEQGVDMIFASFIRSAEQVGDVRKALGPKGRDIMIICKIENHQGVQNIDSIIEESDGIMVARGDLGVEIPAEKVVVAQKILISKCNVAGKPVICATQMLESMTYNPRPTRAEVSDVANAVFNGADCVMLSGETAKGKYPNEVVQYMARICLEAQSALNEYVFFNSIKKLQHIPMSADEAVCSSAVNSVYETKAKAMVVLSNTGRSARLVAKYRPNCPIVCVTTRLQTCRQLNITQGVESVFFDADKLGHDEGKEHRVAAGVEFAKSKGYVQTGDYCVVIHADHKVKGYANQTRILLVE
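Purified LmPK (0.1 nM) with 0.5 mM PEP and 0.1 mM ADP in imidazole buffer pH 7.2 with MgCl2/KCl, 1 h at room temperature. ATP formed was read by luciferase luminescence and normalized to no-enzyme and uninhibited controls.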
CHX counter: affects cycloheximide protein synthesis inhibition readout, counter-screen | cell reporter, cycloheximide protein synthesis inhibition counterscreen | max response, % | 300,000 compounds, 12% hits; in the data active means max response mostly above about 13%, no sharp cut-off; inactive means mostly below about 14%; further: read at 38.3 µM for the half of the compounds with a filed dose; 0% is about no effect
Shiga toxin inh: Shiga toxin inhibition; Vero cells, Shiga toxin protein synthesis inhibition reporter; inhibition, % at 38.7 µM; 290,000 compounds, 9.2% hits; AID 2315; in the data active means inhibition mostly above about 28%, no sharp cut-off; inactive means mostly below about 43%; further: 0% is about no effect
Tb PYK inh: inhibitors of Trypanosoma brucei pyruvate kinase | Q57TT1 | TbPYK enzyme, Kinase-Glo Plus ATP luminescence, 45 min | Potency, µM (doses to about 76.8 µM), for the others: top-dose activity, negative = inhibition, usual class: inhibitors | 410,000 compounds, 0.12% hits | AID 624173; further: potency means the concentration at half of the fitted maximal effect; on the % scale 0 is the no-effect control and ±100 the full control effect; nearly all actives have a fitted effect of over 50% in size
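Readout: single end-point luminescence (Kinase-Glo Plus, 10 min). Reaction conditions were TbPYK/substrate plus 130 uM ADP, 45 min at RT, pH 7.2 TEA buffer. No-enzyme wells served as controls, and data were normalized before concentration-response fitting.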
Numbers without * were called inactive; ? = inconclusive; . = not tested or not shown; [ ] = another dose, or the depositor's remark. Unless noted, the call rests on the fitted dose curve; in most records, active means well fitted curve in the direction sought with a large enough effect; inconclusive means small, poorly fitted or top-dose-only effect, or another doubt; inactive means no such curve, though single readings can be large; an effect the other way counts as inactive or inconclusive.

SMILES | Sm TGR inh | Giardia FBPA inh | LmPK inhibitor | CHX counter | Shiga toxin inh | Tb PYK inh
O=C(CCCCCNC(=S)Nc1ccc(Cl)cc1)C[N+](=O)[O-] | -23% | 0% | -3% | 1 | -8 | -13%
Cc1ccc2c(c1)cc1c(=O)n(CC(=O)NCc3ccco3)nc(C)n12 | -2% | . | . | . | . | 1%
Cc1ccc(OCC(=O)NC(=S)Nc2ccccn2)c(Br)c1 | -3% | . | -24% | 28* | 83* | 4%
CC(=O)Nc1ccc(/C=C2\Sc3ccccc3C2=O)cc1 | 6% | 2% | -1% | 5 | 25 | -4%
O=C(c1ccc(Cl)cc1)N1N=CCC1(O)c1ccc(Cl)cc1 (stereo not drawn) | ? | 9% | 1% | 22* | 38 | 4%
O=C(Nc1ccc2nc(SCC(=O)N3CCOCC3)sc2c1)c1ccccc1Cl | -8% | . | . | . | . | 0%
COc1ccc(NC(=O)Nc2nnc(-c3cccs3)s2)cc1 | 7% | 1% | -11% | 25* | 61* | 8%
COc1ccccc1N(CC(=O)N1CCN(Cc2ccccc2)CC1)S(=O)(=O)c1ccccc1 | . | . | . | . | . | 3%
O=C(c1cc(COc2ccc(F)cc2F)on1)N1CC2C[C@@H]3CC1C[C@H](C2)C3 | -1% | 1% | -4% | 43* | 115* | -3%
COc1cccc(NC(=O)CN(C)C(=O)C2CCN(C(=O)c3ccccc3C)CC2)c1 | 0% | . | . | . | . | -4%
COc1cccc(Nc2nc(-c3cccnc3)cs2)c1 | -3% | 8% | -1% | 53* | 57* | 1%
O=C(Nc1cc(N2CCOCC2)ncn1)c1ccccc1 | 4% | -2% | -5% | 16* | 41 | -2%
CCCCCn1c(CCCNC(=O)c2ccccc2)nc2ccccc21 | 0% | . | . | . | . | 5%
O=C(/C=C/c1ccc(Cl)cc1Cl)NCCSCc1ccccc1 | -11% | 3% | 1% | 8 | 12 | -2%
CN(CCCN1CCOCC1)C(=O)c1cc(COc2ccc(F)cc2F)on1 | 1% | . | 5% | 8 | 16 | 0%
COc1ccc(NC(=O)CC(C)(C)C)c([N+](=O)[O-])c1 | 0% | -1% | -2% | -4 | 10 | -1%
COc1cccc(N2C(=O)CSC23C(=O)N(CC(=O)Nc2cccc(Cl)c2)c2ccccc23)c1 (stereo not drawn) | -19% | . | . | . | . | -5%
O=C(c1cc2ccccc2oc1=O)N(Cc1ccc(F)cc1)C1CCS(=O)(=O)C1 (stereo not drawn) | -8% | -4% | -21% | 64* | 130* | 1%
CCc1ccc(CNC(=O)CN2C(=O)CCn3nc(-c4cn(C)c5ccccc45)cc32)cc1 | 2% | . | . | . | . | -2%
COc1ccccc1C1C=C(c2ccc(Cl)cc2)Nc2nc(NS(C)(=O)=O)nn21 (stereo not drawn) | 40µM* | 0% | 1% | -3 | -5 | .
C[C@@H]1CN([C@H](C)CO)S(=O)(=O)c2ccc(-c3ccc(C#N)cc3)cc2O[C@H]1CN(C)C(=O)Nc1cc(F)ccc1F | . | . | . | . | . | -10%
CCOc1ccc2nc(SC3CC(=O)N(c4ccccc4)C3=O)sc2c1 (stereo not drawn) | ? | 2% | -3% | 10 | -19 | 0%
O[C@@](CCN1CCCCC1)(c1ccccc1)C1CCCCC1 | . | -6%[21.7 µM] | . | . | . | .
Cc1ccc(-n2nc(C)c3c2OC(N)=C(C#N)C3c2ccc(C)o2)cc1 (stereo not drawn) | 22µM* | ? | -5% | 48* | 92* | -7%
CN(C(=O)c1ccc(Cl)cc1)c1ccc(OCC(=O)Nc2cc(C(=O)O)ccc2Cl)cc1 | . | . | . | . | . | -7%
SMILES | Sm TGR inh | Giardia FBPA inh | LmPK inhibitor | CHX counter | Shiga toxin inh | Tb PYK inh
COc1ccccc1NC(=O)COC(=O)C1CC2C=CC1C2 (stereo not drawn) | 12% | -2% | 13% | 15* | 25 | -3%
CCC(C)(C)NC(=O)c1ccc2c(c1)N(CC(=O)OC)C(=O)C(C)(C)O2 | -17% | 0% | -2% | 8 | 5 | 4%
COc1ccccc1-c1nnc(NC(=O)c2ccc3c(c2)OCO3)s1 | 2% | 2% | -2% | -3 | 12 | 4%
Cc1cccc(CN2CCN(Cc3nc4c(s3)CCCC4)CC2CCO)n1 (stereo not drawn) | ? | -15% | 0% | 2 | 8 | 4%
O=C(/C=C/c1ccccc1[N+](=O)[O-])NCCc1ccc(F)cc1 | 3% | -7% | 2% | 24* | 69 | -6%
CCCCNC(=O)COC(=O)c1c2c(nc3ccccc13)/C(=C\c1cccs1)CC2 | . | . | . | . | . | 1%
CCCN(CCC)c1nn2c(=O)c(C(=O)NCc3cc(Br)ccc3OC)cnc2s1 | 1% | . | . | . | . | -1%
C/C(=N/NC(=O)c1ccc2c(c1)OCO2)c1cccc([N+](=O)[O-])c1 | 2% | . | -8% | 31* | 37* | 2%
O=C(O)CCc1ccc(-c2ccccc2)n1Cc1ccco1 | 32µM* | -1% | 5% | -4 | -9 | -8%
c1ccc(-c2csc(Nc3ccc4c(c3)OCO4)n2)cc1 | . | . | . | . | . | -1%
CCCc1nn2c(=O)cc(COC(=O)c3ccccc3NC(=O)c3ccc(Cl)cc3)nc2s1 | -1% | . | . | . | . | -1%
CCOC(=O)Cc1csc(N/N=C/c2cccc([N+](=O)[O-])c2)n1 | -1% | 17% | -2% | 16 | -5 | 1%
CCOc1ccc(C(=O)NC(C)C2COc3ccccc3O2)cc1 (stereo not drawn) | 0% | 0% | 9% | 11* | 34 | 4%
COc1ccc(C(=O)Oc2c(Sc3ccc(Cl)cc3)c(C)nn2C(C)(C)C)cc1OC | 6% | . | . | . | . | -1%
CCc1c(C)sc(NC(=O)c2cc(C(C)C)on2)c1C#N | 6% | -23% | 9% | 13* | 55* | 7%
C/C(=N\NC(=O)c1cccc(N/N=C(\C)c2ccc([N+](=O)[O-])cc2)c1)c1ccc([N+](=O)[O-])cc1 | -1% | 1% | 2% | 17* | 39* | 4%
O=C(NC(=S)NN1CCCCC1c1cccnc1)c1ccc(Br)cc1 (stereo not drawn) | ? | ? | -4% | 11 | 27 | -13%
COC(=O)[C@@H]1C[C@H]1[C@@H](N)c1ccccc1 | . | -10% | . | . | . | .
CC(=O)c1ccc(NC(=O)CCc2c(C)nn(-c3ccc4nnc(C)n4n3)c2C)cc1 | -2% | . | . | . | . | -1%
Cc1ccc(-n2nnc(-c3cc4ccccc4n3C)n2)cc1 | -19% | -5% | 4% | 27* | 33* | -4%
Cc1ccc(/C=N/NC(=O)Nc2ccccc2)o1 | -4% | -4% | -7% | 54* | 100* | -6%
Cc1cc(NC(=O)CN2C(=O)CC(c3ccco3)Sc3ccccc32)no1 (stereo not drawn) | 16µM* | -26% | 3% | 1 | 3 | -3%
O=C(N/N=C1\CCc2ccccc21)c1ccccc1Cl | -23% | -1% | -9% | 53* | 96* | -1%
c1ccc(CCNc2ncnc3c2cnn3-c2ccccc2)cc1 | -6% | 2% | -3% | 44* | 66* | -13%
Cc1ccc(-c2c3c(=O)n(C)c(=O)n(C)c3cn2Cc2ccccc2)cc1 | 45µM* | -9% | 7% | -2 | -16 | -8%
SMILES | Sm TGR inh | Giardia FBPA inh | LmPK inhibitor | CHX counter | Shiga toxin inh | Tb PYK inh
CCCN(CCC)C(=O)Cn1c(=O)n(Cc2ccc(C(=O)NCCc3ccc(Cl)cc3)cc2)c(=O)c2ccccc21 | -7% | . | . | . | . | -8%
c1ccc(-c2nnc(SCc3cn4ccsc4n3)o2)cc1 | -3% | 17% | -2% | 30* | 93* | -2%
CCn1ccc2cc(S(=O)(=O)N3CCCN(C(=O)Nc4ccccc4F)CC3)ccc21 | -29% | . | . | . | . | -3%
Cc1ccc2ncc(C(=O)NC(C)c3ccccc3)c(=O)n2c1 (stereo not drawn) | 8% | . | . | . | . | -2%
O=C(N/N=C/c1nn(-c2ccccc2)cc1-c1ccccc1)c1ccncc1 | 2% | 0% | -1% | 22 | 29 | 1%
Cc1noc(NS(=O)(=O)c2ccc(NC(=O)C(C)C)cc2)c1C | 25µM* | 9% | -6% | -4 | -10 | 2%
COc1ccc(/C(N)=N/OC(=O)Oc2ccccc2)cc1OC | -7% | -24% | -10% | -3 | -8 | -8%

Assay outcomes: PubChem BioAssay, National Center for Advancing Translational Sciences (NCATS)
